Experimental data as given in the supplement of paper PMC9262897, “Low-cost anti-mycobacterial drug discovery using engineered E. coli” (Nature Communications, 2022).
Structures can show the parent of a compound that is named as a salt. ± gives the standard deviation of the averaged measurements.

How the values were obtained:
Experiment in all cases: growth (OD600 after 10 h); higher = more growth (less inhibition)
[1] = system: E. coli TESEC Alr+ wild-type control; conditions: compound 0.1 mM; raw OD600 reference: median of DMSO wells 0.241, cell-free background 0.041
Description: (§1)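 TESEC Mtb Alr E. coli, or the Alr+ wild-type control, in 384-well plates with Prestwick library compounds at 0.1 mM and 1% DMSO, across arabinose induction levels of 1E3 to 1E7 nM. Growth is read as OD600 after 10 h at 37 °C in triplicate biological replicates.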

E. coli TESEC Mtb Alr [2] = conditions: compound 0.1 mM
Description: as §1

E. coli TESEC Mtb Asd = conditions: compound 0.1 mM
Description: (§2)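 TESEC E. coli strains in which the native enzyme is deleted and replaced by arabinose-inducible Mtb Asd, DapB, CysH or TrpD, each grown in its selective medium. Strains were screened against the Prestwick library at 0.1 mM and 1% DMSO in 384-well format at low and high arabinose induction. Growth is read as OD600 after 10 h in triplicate.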

E. coli TESEC Mtb DapB = conditions: compound 0.1 mM
Description: as §2

[3] = system: E. coli TESEC Alr+ wild-type control; conditions: compound 0.1 mM; raw OD600 reference: median of DMSO wells 0.49, cell-free background 0.052
Description: (§3)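 TESEC Mtb Alr E. coli (ΔaraC ΔtolC ΔentC Δalr ΔdadX, arabinose-inducible Mtb Alr) or the Alr+ wild-type control strain, grown in defined M9-fructose medium without D-alanine in 96-well plates with Prestwick library compounds at 0.1 mM and 1% DMSO. Low Alr induction is 0.1 µM arabinose and high induction is 10 mM arabinose.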

E. coli TESEC Mtb Alr [4] = conditions: compound 0.1 mM; remark: listed apart in the source
Description: as §3

[5] = arabinose 1000 nM, raw OD600 reference: median of DMSO wells 0.294, cell-free background 0.041
[6] = arabinose 10000 nM, raw OD600 reference: median of DMSO wells 0.264, cell-free background 0.041
[7] = arabinose 100000 nM, raw OD600 reference: median of DMSO wells 0.201, cell-free background 0.041
[8] = arabinose 1000000 nM, raw OD600 reference: median of DMSO wells 0.193, cell-free background 0.041
[9] = arabinose 10000000 nM, raw OD600 reference: median of DMSO wells 0.146, cell-free background 0.041
[10] = arabinose induction (level): High, raw OD600 reference: median of DMSO wells 0.331, cell-free background 0.041
[11] = arabinose induction (level): Low, raw OD600 reference: median of DMSO wells 0.417, cell-free background 0.041
[12] = arabinose induction (level): High, raw OD600 reference: median of DMSO wells […], cell-free background 0.041
[13] = arabinose induction (level): Low, raw OD600 reference: median of DMSO wells 0.227, cell-free background 0.041
[14] = arabinose 100 nM, raw OD600 reference: median of DMSO wells 0.413, cell-free background 0.052
[15] = arabinose 10000000 nM, raw OD600 reference: median of DMSO wells […], cell-free background 0.052

Row | SMILES | growth [1] | growth (E. coli TESEC Mtb Alr [2]; [5]) | growth (E. coli TESEC Mtb Alr [2]; [6]) | growth (E. coli TESEC Mtb Alr [2]; [7]) | growth (E. coli TESEC Mtb Alr [2]; [8]) | growth (E. coli TESEC Mtb Alr [2]; [9]) | growth (E. coli TESEC Mtb Asd; [10]) | growth (E. coli TESEC Mtb Asd; [11]) | growth (E. coli TESEC Mtb DapB; [12]) | growth (E. coli TESEC Mtb DapB; [13]) | growth [3] | growth (E. coli TESEC Mtb Alr [4]; [14]) | growth (E. coli TESEC Mtb Alr [4]; [15])
1 | CC1(C)[C@@H](OC(=O)CCC(=O)O)CC[C@]2(C)[C@H]3C(=O)C=C4[C@@H]5C[C@@](C)(C(=O)O)CC[C@]5(C)CC[C@@]4(C)[C@]3(C)CC[C@@H]12 [Carbenoxolone disodium salt] | 0.248 ± 0.007 | 0.275 ± 0.004 | 0.2609 ± 0.0019 | 0.319 ± 0.0044 | 0.213 ± 0.0028 | 0.201 ± 0.0016 | 0.325 ± 0.15 | 0.251 ± 0.006 | 0.196 ± 0.018 | 0.225 ± 0.012 | 0.426 ± 0.03 | 0.405 ± 0.019 | 0.37 ± 0.0045
2 | CCC(=O)O[C@]1(C(=O)CCl)[C@@H](C)C[C@H]2[C@@H]3CCC4=CC(=O)C=C[C@]4(C)[C@@]3(F)[C@@H](O)C[C@@]21C [Clobetasol propionate] | 0.148 ± 0.0028 | 0.19 ± 0.034 | 0.186 ± 0.011 | 0.161 ± 0.01 | 0.0968 ± 0.0071 | 0.156 ± 0.0017 | 0.264 ± 0.097 | 0.178 ± 0.017 | 0.145 ± 0.019 | 0.169 ± 0.021 |  | 0.407 ± 0.015 | 0.122 ± 0.05
3 | CCSc1ccc2c(c1)N(CCCN1CCN(C)CC1)c1ccccc1S2 [Thiethylperazine dimalate] | 0.0403 ± 0.00055 | 0.0413 ± 0.0013 | 0.0405 ± 0.0005 | 0.0425 ± 0.002 | 0.03993 ± 0.00021 | 0.0411 ± 0.00055 | 0.0483 ± 0.0004 | 0.0464 ± 0.0011 | 0.0474 ± 0.0002 | 0.04737 ± 0.00025 |  | 0.0513 ± 0.00084 | 0.0544 ± 0.0021
4 | CN(C)CCCSC(=N)N [Dimaprit dihydrochloride] | 0.2627 ± 0.0019 | 0.308 ± 0.011 | 0.267 ± 0.0039 | 0.205 ± 0.014 | 0.201 ± 0.015 | 0.131 ± 0.0034 | 0.255 ± 0.035 | 0.409 ± 0.093 | 0.196 ± 0.006 | 0.199 ± 0.016 |  | 0.406 ± 0.015 | 0.349 ± 0.019
5 | O=C(NCCO[N+](=O)[O-])c1cccnc1 [Nicorandil] | 0.2587 ± 0.0024 | 0.3 ± 0.021 | 0.286 ± 0.0046 | 0.208 ± 0.025 | 0.213 ± 0.0045 | 0.153 ± 0.0067 | 0.362 ± 0.039 | 0.377 ± 0.057 | 0.191 ± 0.0086 | 0.209 ± 0.023 |  | 0.4153 ± 0.002 | 0.3332 ± 0.001
6 | Cn1c(=O)c2[nH]cnc2n(C)c1=O [Aminophylline] | 0.246 ± 0.005 | 0.292 ± 0.012 | 0.262 ± 0.0083 | 0.196 ± 0.0098 | 0.195 ± 0.0022 | 0.134 ± 0.0058 | 0.287 ± 0.065 | 0.457 ± 0.018 | 0.226 ± 0.017 | 0.234 ± 0.023 |  | 0.406 ± 0.015 | 0.355 ± 0.019
7 | CN(C(=O)CN(CCO)CC(=O)N(C)C(C)(C)Cc1ccccc1)C(C)(C)Cc1ccccc1 [Oxethazaine] | 0.0424 ± 0.0038 | 0.0404 ± 0.001 | 0.03963 ± 0.00015 | 0.0411 ± 0.00087 | 0.03937 ± 0.00015 | 0.0411 ± 0.0013 | 0.179 ± 0.014 | 0.25 ± 0.037 | 0.187 ± 0.031 | 0.202 ± 0.05 |  | 0.165 ± 0.2 | 0.0514 ± 0.00058
8 | CC(C)NNC(=O)c1ccncc1 [Iproniazide phosphate] | 0.253 ± 0.0043 | 0.276 ± 0.0095 | 0.27 ± 0.0057 | 0.219 ± 0.033 | 0.188 ± 0.007 | 0.153 ± 0.0052 | 0.359 ± 0.057 | 0.43 ± 0.014 | 0.199 ± 0.02 | 0.223 ± 0.034 |  | 0.417 ± 0.007 | 0.374 ± 0.011
9 | CC(C)(Sc1cc(C(C)(C)C)c(O)c(C(C)(C)C)c1)Sc1cc(C(C)(C)C)c(O)c(C(C)(C)C)c1 [Probucol] | 0.248 ± 0.0044 | 0.298 ± 0.014 | 0.259 ± 0.0043 | 0.236 ± 0.028 | 0.172 ± 0.0035 | 0.173 ± 0.02 | 0.344 ± 0.1 | 0.408 ± 0.093 | 0.207 ± 0.014 | 0.22 ± 0.016 |  | 0.407 ± 0.0098 | 0.366 ± 0.015
10 | CCN(CC)CCNC(C(=O)OCCC(C)C)c1ccccc1 (stereo not given) [Camylofine chlorhydrate] | 0.198 ± 0.0073 | 0.254 ± 0.0087 | 0.261 ± 0.0027 | 0.208 ± 0.017 | 0.156 ± 0.0056 | 0.148 ± 0.0031 | 0.228 ± 0.046 | 0.372 ± 0.11 | 0.153 ± 0.013 | 0.171 ± 0.016 |  | 0.406 ± 0.012 | 0.341 ± 0.012
11 | CN(C)CC/C=C1\c2ccccc2CSc2ccccc21 [Dosulepin hydrochloride] | 0.168 ± 0.0019 | 0.208 ± 0.0074 | 0.309 ± 0.019 | 0.211 ± 0.0092 | 0.146 ± 0.0095 | 0.163 ± 0.0079 | 0.14 ± 0.0062 | 0.263 ± 0.0048 | 0.168 ± 0.015 | 0.202 ± 0.0032 |  | 0.413 ± 0.013 | 0.308 ± 0.0073
12 | CC(=O)Nc1c(I)c(NC(C)=O)c(I)c(C(=O)O)c1I [Diatrizoic acid dihydrate] | 0.234 ± 0.0051 | 0.285 ± 0.0023 | 0.255 ± 0.0056 | 0.191 ± 0.017 | 0.213 ± 0.0043 | 0.131 ± 0.01 | 0.297 ± 0.043 | 0.326 ± 0.053 | 0.197 ± 0.013 | 0.235 ± 0.023 |  | 0.424 ± 0.011 | 0.348 ± 0.0074
